Inconclusive results are not listed. Calls of active or inactive are those of the source. Unless noted, the call rests on the fitted dose curve.
How the values were obtained:
[1] = Nuclear factor erythroid 2-related factor 2/antioxidant responsive element (Nrf2/ARE) small molecule agonists: qHTS cell viability counter screen in human keratinocytes (AID 1919968; active means well fitted curve in the direction sought with a large enough effect in the repeat runs; an effect the other way counts as inactive or inconclusive; further: nearly all actives have a fitted effect of over 55% in size)
Method in brief: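 CellTiter-Fluor fluorescence, read 1 h after reagent, gave viability in the same wells as the ARE-luciferase assay. KeratinoSens cells (1,500/well) had 23 h compound exposure at 37 C/5% CO2 following 5 h plating.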

[2] = Nuclear factor erythroid 2-related factor 2/antioxidant responsive element (Nrf2/ARE) small molecule agonists: luciferase reporter gene qHTS assay in human keratinocytes (AID 1919969); further: nearly all actives have a fitted effect of over 35% in size
[3] = molecular target: Gonadotropin-releasing hormone receptor (Homo sapiens) (UniProt P30968); assay: Human gonadotropin-releasing hormone receptor (GnRHR) small molecule agonists, calcium flux assay in GnRHR-HEK293 cells (AID 1920063); further: nearly all actives have a fitted effect of over 35% in size
Method in brief: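 Agonist mode: compounds at 15 concentrations, in triplicate, went onto calcium dye-loaded GnRHR-HEK293 cells. Intracellular calcium was then followed as 480/540 nm fluorescence at 1 s intervals over 3 min.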

[4] = molecular target: KiSS-1 receptor (Homo sapiens) (UniProt Q969F8); assay: Human kisspeptin (KISS1R) small molecule agonists, calcium flux assay in KISS1R-HEK293 cells (AID 1920064; active means well fitted curve in the direction sought with a large enough effect in the repeat runs; an effect the other way counts as inactive or inconclusive)
Method in brief: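 Agonist mode: intracellular calcium rise tracked at 1 s intervals over 3 min (480/540 nm) immediately after compound addition to dye-loaded KISS1R-HEK293 stable cells. Each compound tested at 15 concentrations in triplicate.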

[5] = G protein-coupled receptor (GPCR) small molecule agonists, calcium flux assay: HEK293 wild type cell line counter screen (AID 1920065)
Method in brief: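 Calcium flux counter screen: compound added in agonist mode at 15 concentrations in triplicate to dye-loaded parental HEK293 cells. Fluorescence (480/540) read kinetically for 3 min; ATP served as positive control.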

[6] = p53 small molecule agonists, cell-based qHTS assay with human liver microsomes (AID 1963577);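 further: p53 response element beta-lactamase reporter cells with liver microsomes plus NADPH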
Method in brief: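 With metabolic activation: human liver microsomes (0.5 mg/mL final) plus NADPH (0.5 mg/mL final) added alongside compounds to p53RE-bla cells; 16 h 37 C exposure; beta-lactamase read by LiveBLAzer fluorescence.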

[7] = p53 small molecule agonists, cell-based qHTS assay with rat liver microsomes (AID 1963578)
Method in brief: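 Metabolic activation by rat liver microsomes and NADPH, each 0.5 mg/mL final, added right after compounds to p53RE-bla reporter cells (4,000/well, plated 5 h earlier). 16 h at 37 C, then LiveBLAzer substrate for 2 h at room temperature in the dark; fluorescence read-out.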

[8] = p53 small molecule agonists, cell-based qHTS assay with human liver microsomes: qHTS cell viability counter screen (AID 1963579); further: nearly all actives have a fitted effect of over 45% in size
Method in brief: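 Metabolic activation used human liver microsomes and NADPH, both 0.5 mg/mL final, over 16 hours at 37 C on p53RE-bla cells (4,000/well). Cytotoxicity measured by CellTiter-Glo luminescence, 30 min at room temperature.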

[9] = p53 small molecule agonists, cell-based qHTS assay with rat liver microsomes: qHTS cell viability counter screen (AID 1963580); further: nearly all actives have a fitted effect of over 45% in size
Method in brief: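 Cytotoxicity counter screen: intracellular ATP read by CellTiter-Glo luminescence in the p53 reporter wells. HCT-116 p53RE-bla cells were treated for 16 h at 37 C alongside rat liver microsomes and NADPH, each 0.5 mg/mL final.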

[10] = p53 small molecule agonists, cell-based qHTS assay (AID 1963582; active means well fitted activation curve with a large enough effect in the signal ratio in the repeat runs, not every such curve was filed as active; the % refers to the signal ratio)
Method in brief: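 Read-out is beta-lactamase FRET fluorescence after 2 h at room temperature with LiveBLAzer B/G substrate. p53 response element-bla cells were treated 16 h at 37 C with compounds in DMSO, added 5 h after seeding.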

[11] = molecular target: 5-hydroxytryptamine receptor 2A (Homo sapiens) (UniProt P28223); assay: 5-hydroxytryptamine receptor 2A (HTR2A) small molecule antagonists, cell-based qHTS assay (AID 1963586); further: nearly all actives have a fitted effect of over 45% in size
Method in brief: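 CHO cells stably expressing human HTR2A were plated for 18 h at 37 C, then loaded with calcium dye for 1 h. Compounds were preincubated 5 min at room temperature before DOI (4 nM solution) was added. Kinetic fluorescence was read for 3 min.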

[12] = molecular target: 5-hydroxytryptamine receptor 2A (Homo sapiens) (UniProt P28223); assay: 5-hydroxytryptamine receptor 2A (HTR2A) small molecule agonists, cell-based qHTS assay (AID 1963587); further: nearly all actives have a fitted effect of over 30% in size
Method in brief: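 Kinetic calcium-flux fluorescence (2 min, 1 sec intervals) after compound addition in agonist mode. HTR2A-CHO cells were cultured 18 h, then dye-loaded 1 h at 37 C.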

[13] = molecular target: Muscarinic acetylcholine receptor M1 (Homo sapiens) (UniProt P11229); assay: Cholinergic receptor muscarinic 1 (CHRM1) small molecule agonists, cell-based qHTS assay (AID 1963589); further: nearly all actives have a fitted effect of over 35% in size
Method in brief: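 Agonist-mode calcium-flux screen: compounds at 15 concentrations, three independent runs, were pin-transferred onto dye-loaded human CHRM1-CHO cells. Fluorescence was then recorded kinetically every second over minutes.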

[14] = cAMP Responsive Elements (CRE) small molecule agonists, cell-based qHTS assay (AID 1963590)
Method in brief: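 Agonist mode: compound added to CRE-bla HEK 293T cells (2,000/well, 18 h after plating) for 3 h at 37 C/5% CO2. Reporter activity detected via FRET beta-lactamase substrate, 2 h room-temperature loading.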

[15] = cAMP Responsive Elements (CRE) small molecule antagonists, cell-based qHTS assay (AID 1963591; active means well fitted inhibition curve with a large enough effect in the signal ratio in the repeat runs, not every such curve was filed as active; the % refers to the signal ratio)
Method in brief: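 Antagonist mode: compounds are added alongside the adenylyl cyclase activator NKH477 (0.25 uM final) to CRE-bla HEK293T cells for 3 h. LiveBLAzer FRET substrate, 2 h at room temperature, reports bla expression.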

[16] = molecular target: Beta-2 adrenergic receptor (Homo sapiens) (UniProt P07550); assay: Adrenergic beta2 receptor (ADRB2) small molecule antagonists, cell-based qHTS assay (AID 1963592); further: series mostly up to about 92 µM; nearly all actives have a fitted effect of over 50% in size
Method in brief: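 Assay format: CHO-ADRB2 cells, 18-20hr seeding at 37C/5% CO2, then compound plus 1nM isoproterenol agonist mix for 0.5hr RT. Homogeneous time-resolved fluorescence cAMP detection after 1hr, expressed as 665/615 nm ratio.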

[17] = molecular target: D(2) dopamine receptor (Homo sapiens) (UniProt P14416); assay: Dopamine D2 receptor (DRD2) small molecule agonists, cell-based qHTS assay (AID 1963594); further: nearly all actives have a fitted effect of over 35% in size
Method in brief: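 cAMP accumulation in DRD2-HEK293 cells measured by HTRF after 1 h detection; compounds added 10 min before NKH477 (200nM […]) forskolin-analogue stimulation, 30 min at room temperature, with Ro20-1724 present at 0.1 mM final.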

[18] = molecular target: D(2) dopamine receptor (Homo sapiens) (UniProt P14416); assay: Dopamine D2 receptor (DRD2) small molecule antagonists, cell-based qHTS assay (AID 1963595; active means well fitted inhibition curve with a large enough effect in the signal ratio in the repeat runs, with a control signal flat; the % refers to the signal ratio)
Method in brief: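 Antagonism was scored as restored cAMP in HEK293-DRD2 cells. These cells were stimulated with 200 nM NKH477 and 12 nM quinpirole for 30 min at room temperature, in the presence of 0.1 mM Ro20-1724.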

[19] = molecular target: Muscarinic acetylcholine receptor M1 (Homo sapiens) (UniProt P11229); assay: Cholinergic receptor muscarinic 1 (CHRM1) small molecule antagonists, cell-based qHTS assay (AID 1963588); further: nearly all actives have a fitted effect of over 40% in size
Method in brief: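 Compounds were tested at 15 concentrations in three independent runs. Dye-loaded CHRM1-CHO cells were exposed 5 min at room temperature before stimulation by acetylcholine added at 50nM. Intracellular calcium was read kinetically on FDSS for 3 min.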

[20] = molecular target: Beta-2 adrenergic receptor (Homo sapiens) (UniProt P07550); assay: Adrenergic beta2 receptor (ADRB2) small molecule agonists, cell-based qHTS assay (AID 1963593);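 further: CHO cells stably overexpressing human ADRB2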
Method in brief: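 CHO cells stably over-expressing ADRB2 were plated overnight at 37C, then dosed with compounds plus a stimulation mix containing 100uM IBMX and 25uM Ro-20-1724 for 0.5hr at room temperature. cAMP was measured by HTRF competition, 1hr.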

Measured: Potency

Muscarinic acetylcholine receptor M1 (Homo sapiens), sequence (P11229 whole entry, looked up): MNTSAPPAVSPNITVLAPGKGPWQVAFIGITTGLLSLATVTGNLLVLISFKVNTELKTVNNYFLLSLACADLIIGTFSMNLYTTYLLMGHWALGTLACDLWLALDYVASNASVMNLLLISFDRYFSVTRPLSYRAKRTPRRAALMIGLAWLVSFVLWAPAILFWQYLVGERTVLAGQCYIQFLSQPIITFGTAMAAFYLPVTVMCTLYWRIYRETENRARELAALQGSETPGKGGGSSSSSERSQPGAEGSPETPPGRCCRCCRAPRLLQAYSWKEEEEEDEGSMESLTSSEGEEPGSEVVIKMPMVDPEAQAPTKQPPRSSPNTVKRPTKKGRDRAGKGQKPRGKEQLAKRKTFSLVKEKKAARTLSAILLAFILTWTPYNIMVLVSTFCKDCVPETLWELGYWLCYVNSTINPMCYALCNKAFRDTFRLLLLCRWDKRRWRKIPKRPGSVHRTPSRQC
Beta-2 adrenergic receptor (Homo sapiens), sequence (P07550 whole entry, looked up): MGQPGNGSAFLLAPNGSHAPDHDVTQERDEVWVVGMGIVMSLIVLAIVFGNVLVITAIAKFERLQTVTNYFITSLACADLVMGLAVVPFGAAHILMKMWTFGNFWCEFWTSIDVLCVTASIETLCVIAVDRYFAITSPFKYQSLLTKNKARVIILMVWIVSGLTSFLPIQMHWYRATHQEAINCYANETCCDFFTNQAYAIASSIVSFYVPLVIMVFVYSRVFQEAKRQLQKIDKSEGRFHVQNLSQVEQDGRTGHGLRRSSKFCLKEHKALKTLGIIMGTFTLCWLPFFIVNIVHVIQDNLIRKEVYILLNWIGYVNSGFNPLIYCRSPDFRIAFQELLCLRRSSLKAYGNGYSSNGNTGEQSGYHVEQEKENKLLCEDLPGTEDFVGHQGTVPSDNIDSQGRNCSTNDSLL
KiSS-1 receptor (Homo sapiens), sequence (Q969F8 whole entry, looked up): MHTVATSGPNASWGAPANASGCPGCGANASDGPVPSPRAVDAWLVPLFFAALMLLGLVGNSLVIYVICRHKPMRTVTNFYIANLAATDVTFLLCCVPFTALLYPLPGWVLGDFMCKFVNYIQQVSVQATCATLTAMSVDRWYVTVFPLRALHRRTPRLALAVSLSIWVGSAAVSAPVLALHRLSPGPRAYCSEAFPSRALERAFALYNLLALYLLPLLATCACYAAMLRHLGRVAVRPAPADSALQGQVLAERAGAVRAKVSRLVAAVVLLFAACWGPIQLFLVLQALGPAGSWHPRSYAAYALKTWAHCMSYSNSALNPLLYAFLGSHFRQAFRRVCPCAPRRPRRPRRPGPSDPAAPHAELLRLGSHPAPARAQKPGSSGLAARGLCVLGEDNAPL
5-hydroxytryptamine receptor 2A (Homo sapiens), sequence (P28223 whole entry, looked up): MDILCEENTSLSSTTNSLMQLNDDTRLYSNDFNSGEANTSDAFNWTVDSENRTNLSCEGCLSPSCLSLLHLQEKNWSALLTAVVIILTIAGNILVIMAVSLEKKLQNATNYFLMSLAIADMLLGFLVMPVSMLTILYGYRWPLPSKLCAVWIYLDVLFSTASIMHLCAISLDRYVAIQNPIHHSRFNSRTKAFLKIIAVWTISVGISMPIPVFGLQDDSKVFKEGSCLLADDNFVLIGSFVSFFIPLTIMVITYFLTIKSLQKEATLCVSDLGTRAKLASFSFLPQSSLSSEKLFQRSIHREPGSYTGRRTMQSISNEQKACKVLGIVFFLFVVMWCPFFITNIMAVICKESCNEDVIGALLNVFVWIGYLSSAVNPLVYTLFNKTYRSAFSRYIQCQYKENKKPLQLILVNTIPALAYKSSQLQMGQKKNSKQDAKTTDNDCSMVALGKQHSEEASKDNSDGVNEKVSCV
D(2) dopamine receptor (Homo sapiens), sequence (P14416 whole entry, looked up): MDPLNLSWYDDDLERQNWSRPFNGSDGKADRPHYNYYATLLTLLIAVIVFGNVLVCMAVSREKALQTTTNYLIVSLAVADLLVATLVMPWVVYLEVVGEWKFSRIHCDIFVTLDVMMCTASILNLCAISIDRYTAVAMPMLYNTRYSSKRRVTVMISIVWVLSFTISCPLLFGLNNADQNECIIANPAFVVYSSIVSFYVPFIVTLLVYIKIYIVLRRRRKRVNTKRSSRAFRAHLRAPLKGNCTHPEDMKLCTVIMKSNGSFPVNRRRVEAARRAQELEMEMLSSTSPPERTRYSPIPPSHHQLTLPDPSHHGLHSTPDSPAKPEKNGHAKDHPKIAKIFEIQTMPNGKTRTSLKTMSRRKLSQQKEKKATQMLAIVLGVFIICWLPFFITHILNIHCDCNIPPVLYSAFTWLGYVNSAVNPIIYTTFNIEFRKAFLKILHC
Gonadotropin-releasing hormone receptor (Homo sapiens), sequence (P30968 whole entry, looked up): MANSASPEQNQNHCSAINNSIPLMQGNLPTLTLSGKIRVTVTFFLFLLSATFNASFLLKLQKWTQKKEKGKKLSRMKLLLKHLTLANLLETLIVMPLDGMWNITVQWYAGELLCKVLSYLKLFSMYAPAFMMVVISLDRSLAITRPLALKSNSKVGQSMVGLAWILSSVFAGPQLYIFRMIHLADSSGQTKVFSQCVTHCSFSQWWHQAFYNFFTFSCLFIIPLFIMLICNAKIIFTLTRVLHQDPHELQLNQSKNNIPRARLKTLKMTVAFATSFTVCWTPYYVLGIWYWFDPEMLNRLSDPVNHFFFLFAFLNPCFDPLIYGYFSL

CC1(C)[C@H](C(=O)OCc2cccc(Oc3ccccc3)c2)[C@@H]1C=C(Cl)Cl
inactive: [1] | [2] | [3] | [4] | [5] | [6] | [7] | [8] | [9] | [10] | [11] | [12] | [13] | [14] | [15] | [16] | [17] | [18]

COC(=O)c1cc(Cl)ccc1NS(=O)(=O)C(F)(F)F
inactive: [1] | [2] | [3] | [4] | [5] | [6] | [7] | [8] | [9] | [10] | [11] | [12] | [19] | [13] | [14] | [15] | [16] | [20] | [17] | [18]

O=Cc1ccc(Cl)c(Cl)c1
inactive: [1] | [2] | [3] | [4] | [5] | [6] | [7] | [8] | [9] | [10] | [11] | [12] | [13] | [15] | [16] | [20] | [17] | [18]

O=S(=O)(O)c1ccccc1O
inactive: [1] | [2] | [3] | [4] | [5] | [6] | [7] | [8] | [9] | [10] | [11] | [12] | [19] | [13] | [15] | [16] | [20] | [17] | [18]

C=CC(=O)OCCN(CC)CC
inactive: [1] | [2] | [3] | [4] | [5] | [6] | [7] | [8] | [9] | [10] | [11] | [12] | [19] | [13] | [14] | [16] | [20] | [17] | [18]

OCCN1CCNCC1
inactive: [1] | [2] | [3] | [4] | [5] | [6] | [7] | [8] | [9] | [10] | [11] | [19] | [13] | [14] | [15] | [20] | [17] | [18]

C=CCCCCCCCCO
inactive: [1] | [2] | [3] | [4] | [5] | [6] | [7] | [8] | [10] | [11] | [12] | [19] | [13] | [14] | [15] | [16] | [20] | [17] | [18]
